# From PubChem BioAssay (NCATS)
# Values joined by “and” are separate entries in the source; they are usually repeats but may differ in a detail not shown here. Equal values may be shown once. Results filed as inconclusive are left out. Where a call stands in place of a potency, no number is given. Active and inactive are the calls of the source. Unless noted, calls follow the shape of the dose curve; as a rule, active = well fitted curve in the direction sought with a large enough effect; inconclusive = small, poorly fitted or top-dose-only effect, or another doubt; inactive = no such curve, though single readings can be large; an effect the other way counts as inactive or inconclusive.
# Key:
# [1] = Cell Viability - HUV-EC-C (AID 542); also: nearly all actives have a fitted effect of over 35% in size
# Procedure, shortened: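 qHTS cytotoxicity: HUV-EC-C, 1000 cells/well, 5 hr settle, compound 40 hr 37 °C, CellTiter-Glo, luminescence. AC50 via Hill equation.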
# [2] = MultiTox-Fluor Cytotoxicity Assay - LYMP1-002 - Dead Cells (AID 960); also: nearly all actives have a fitted effect of over 60% in size
# Procedure, shortened: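 LYMP1-002 cells 2500/well; 5 hr 37 C pre-incubation; compound 16 hr 37 C; MultiTox-Fluor reagent 60 min RT; dead-cell fluor Ex/Em 485/520. Norm. to DMSO (0%) vs 15 uM tetraoctylammonium bromide (100%); Hill AC50.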
# [3] = Cell Viability - LYMP2-005 (AID 967)
# Procedure, shortened: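 CellTiter-Glo luminescence (cellular ATP) read-out; LYMP2-005 lymphoblastoid cells, 2500/well, 5 h pre-incubation, then 24 h compound exposure at 37 C in complete medium. Tetraoctylammonium bromide positive control; AC50 by standard Hill fit.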
# [4] = target: Estrogen receptor (Homo sapiens) (UniProt P03372); test: qHTS assay for small molecule agonists of estrogen receptor alpha signaling (AID 588514; calls by dose curve; also: nearly all actives have a fitted effect of over 70% in size)
# Procedure, shortened: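 Cells were plated at 5000/well, incubated 4 hrs at 37 C, dosed with compound titration series, incubated 18 hrs at 37 C, loaded with CCF4 dye for 2 hrs at RT, then fluorescence was read.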
# [5] = target: Peroxisome proliferator-activated receptor delta (Homo sapiens) (UniProt Q03181); test: qHTS assay for small molecule agonists of peroxisome proliferator-activated receptor delta signaling (AID 588534; calls by dose curve)
# Procedure, shortened: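 Fluorescence from CCF4 substrate cleavage by beta-lactamase reporter, read 2 hrs at RT, measured agonist activity. Compounds were tested with 18 hrs exposure at 37 C. Concentration-response data fitted to Hill equation.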
# [6] = target: Vitamin D3 receptor (Homo sapiens) (UniProt P11473); test: qHTS assay for small molecule antagonists of vitamin D receptor signaling (AID 588541; calls by dose curve;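 also: receptor activated by calcitriol during compound treatment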)
# Procedure, shortened: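 VDR-UAS-bla HEK293T cells in 2% charcoal-stripped FBS were stimulated with 1-alpha,25-dihydroxyvitamin D3 (3 nM final) plus compound for 16 h at 37 C. The beta-lactamase CCF4 readout was normalized to 50 nM agonist and DMSO, and Hill fits gave IC50.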
# [7] = target: Vitamin D3 receptor (Homo sapiens) (UniProt P11473); test: qHTS assay for small molecule agonists of vitamin D receptor signaling (AID 588543; calls by dose curve)
# Procedure, shortened: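 GeneBLAzer VDR-UAS-bla HEK293T cells in 2% charcoal-stripped FBS medium were dosed with compound titrations for 16 h at 37 °C; CCF4 β-lactamase readout (405 nm ex, 460/530 nm em). EC50 and efficacy from Hill fits, normalized to 50 nM calcitriol (100%) and DMSO (0%).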
# [8] = qHTS assay for small molecule activators of the nuclear factor-kappa B (NF-kB) signaling pathway (AID 651749; active = well fitted activation curve with a large enough effect in the signal ratio; the % refers to the signal ratio); settings: NF-kB-bla ME-180 cells, beta-lactamase FRET ratio, 16 h; stronger effect = higher value
# Procedure, shortened: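 NF-kB-bla ME-180 cells carrying a beta-lactamase reporter under an NF-kB response element, 2,000 cells/well, exposed to compound for 16 hr at 37C; FRET-based beta-lactamase fluorescence read-out of pathway activation.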
# [9] = Cell Viability - N2a (AID 540); settings: N2a mouse neuroblastoma cell viability; activity change, negative = cytotoxicity: at 92.2 µM (top of the series);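 also: cells exposed to compound for 40 h at 37 °C; nearly all actives have a fitted effect of over 45% in size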
# Procedure, shortened: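 Luminescent ATP signal (CellTiter-Glo, 20 min at room temperature) served as the viability read-out after N2a cells were treated with compounds for 40 hours at 37 °C. Concentration-response data were fitted to the Hill equation for AC50.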
# [10] = Cell Viability - LYMP1-002 - Assay at 40 hr (AID 994); also: nearly all actives have a fitted effect of over 60% in size
# Procedure, shortened: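 Luminescent ATP signal served as the viability readout, with decreases taken as toxicity. Cells were treated with compounds across a concentration range for 40 hours at 37 C, and AC50 values came from standard Hill modeling.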
# [11] = target: Glucocorticoid receptor (Homo sapiens) (UniProt P04150); test: qHTS assay for small molecule agonists of glucocorticoid receptor signaling (AID 588532; active = well fitted curve in the direction sought with a large enough effect in the signal ratio, with a control signal flat; the % refers to the signal ratio); settings: HeLa MMTV-bla, beta-lactamase ratio, agonist, 18 h; stronger effect = higher value; percent of dexamethasone control, DMSO zero
# Procedure, shortened: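 Cells were plated and rested 3-5 h at 37 C, compounds were added in titration and incubated 18 h, then CCF4 substrate was loaded for 2 h at RT before reading blue/green fluorescence. EC50 came from Hill-equation fitting.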
# [12] = target: Glucocorticoid receptor (Homo sapiens) (UniProt P04150); test: qHTS assay for small molecule antagonists of glucocorticoid receptor signaling (AID 588533; active = well fitted inhibition curve with a large enough effect in the signal ratio, with a control signal flat, not every such curve was filed as active; the % refers to the signal ratio)
# Procedure, shortened: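 Antagonist-mode qHTS: compound titrations added to GRE-bla HeLa cells, then dexamethasone 2 nM final; 18 h, 37 C. CCF4 FRET fluorescence normalized to dexamethasone and DMSO; IC50 from Hill fit.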
# [13] = qHTS assay for small molecule antagonists of peroxisome proliferator-activated receptor delta signaling (AID 588535; active = well fitted inhibition curve with a large enough effect in the signal ratio, with a control signal flat, not every such curve was filed as active; the % refers to the signal ratio;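 as to max response: cells co-treated with a PPAR-delta agonist as stimulator during compound exposure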); settings: HEK293T PPARd-UAS-bla, beta-lactamase FRET ratio, 18 h; 460 nm channel
# Procedure, shortened: (§1)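 Antagonist-mode beta-lactamase reporter (GeneBLAzer PPAR-delta-UAS-bla) in HEK293T cells, 2% charcoal/dextran FBS, 4000 cells/well. Compound titrations, 18 h at 37 C; CCF4 ratio read, IC50 and efficacy from Hill fits.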
# [14] = target: Peroxisome proliferator-activated receptor delta (Homo sapiens) (UniProt Q03181); test: as above
# Procedure, shortened: as §1
# [15] = target: Peroxisome proliferator-activated receptor gamma (Homo sapiens) (UniProt P37231); test: qHTS assay for small molecule agonists of peroxisome proliferator-activated receptor gamma signaling (AID 588536; active = well fitted curve in the direction sought with a large enough effect in the signal ratio, with a control signal flat, not every such curve was filed as active; the % refers to the signal ratio)
# Procedure, shortened: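 HEK293 UAS-bla reporter line, 1% charcoal/dextran FBS; titration, 16 h, 37 C; CCF4 loading 2 h RT; fluorescence 460/530 nm. Normalized to rosiglitazone 2 uM = 100%, DMSO = 0%.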
# [16] = target: Peroxisome proliferator-activated receptor gamma (Homo sapiens) (UniProt P37231); test: qHTS assay for small molecule antagonists of peroxisome proliferator-activated receptor gamma signaling (AID 588537; active = well fitted inhibition curve with a large enough effect in the signal ratio, with a control signal flat, not every such curve was filed as active; the % refers to the signal ratio;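 also: reporter cells co-stimulated with 50 nM rosiglitazone agonist during compound treatment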)
# Procedure, shortened: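 PPARγ-UAS-bla HEK293 cells (3000/well) in 1% charcoal/dextran-stripped FBS are treated with compound, then stimulated with 50 nM rosiglitazone for 16 h at 37 °C. Read-out is CCF4 β-lactamase fluorescence after 2 h at RT. IC50 comes from Hill fits normalised to rosiglitazone and DMSO.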
# [17] = qHTS assay for small molecule agonists of the antioxidant response element (ARE) signaling pathway (AID 651741; active = well fitted activation curve with a large enough effect in the signal ratio; the % refers to the signal ratio; also: potency is read from the fitted curve at half-maximal effect)
# Procedure, shortened: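 CellSensor ARE-bla HepG2 cells (2,000/well) carrying ARE-driven beta-lactamase, exposed 16 h at 37 C. LiveBLAzer B/G FRET substrate added for 2 h at room temperature; fluorescence intensity read.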
# [18] = Cell Viability - H-4-II-E (AID 543); also: nearly all actives have a fitted effect of over 35% in size
# Procedure, shortened: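 Luminescent ATP signal (CellTiter-Glo) served as the viability read-out, with cytotoxicity seen as a concentration-dependent ATP drop. Cells were treated for 40 hours in complete medium. AC50 values derive from Hill-equation modelling.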
# [19] = MultiTox-Fluor Cytotoxicity Assay - LYMP1-001 - Live Cells (AID 947)
# [20] = target: Bile acid receptor (Homo sapiens) (UniProt Q96RI1); test: qHTS assay for small molecule agonists of farnesoid X receptor signaling (AID 588527; calls by dose curve); settings: HEK293T FXR-UAS-bla, beta-lactamase ratio, 16 h; stronger effect = higher value
# Procedure, shortened: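 Quantitative HTS used FXR-UAS-bla HEK293T cells with 16 h compound incubation at 37 C. EC50 values came from concentration-response curves normalized to chenodeoxycholic acid.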
# Peroxisome proliferator-activated receptor gamma (Homo sapiens), sequence (P37231 whole entry, looked up): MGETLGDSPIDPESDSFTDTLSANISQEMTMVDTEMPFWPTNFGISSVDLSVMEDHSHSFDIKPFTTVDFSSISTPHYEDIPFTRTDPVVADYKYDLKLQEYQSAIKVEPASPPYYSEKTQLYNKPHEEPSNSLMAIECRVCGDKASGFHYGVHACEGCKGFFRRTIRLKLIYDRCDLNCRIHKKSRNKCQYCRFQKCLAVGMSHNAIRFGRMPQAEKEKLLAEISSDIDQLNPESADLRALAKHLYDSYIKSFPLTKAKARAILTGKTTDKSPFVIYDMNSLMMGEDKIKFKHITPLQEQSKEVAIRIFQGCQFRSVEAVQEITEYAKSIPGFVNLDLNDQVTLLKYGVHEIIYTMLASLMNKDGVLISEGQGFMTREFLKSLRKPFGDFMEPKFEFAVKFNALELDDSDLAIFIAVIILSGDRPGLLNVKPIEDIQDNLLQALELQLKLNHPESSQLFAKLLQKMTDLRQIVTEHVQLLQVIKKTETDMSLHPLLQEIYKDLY
# Vitamin D3 receptor (Homo sapiens), sequence (P11473 whole entry, looked up): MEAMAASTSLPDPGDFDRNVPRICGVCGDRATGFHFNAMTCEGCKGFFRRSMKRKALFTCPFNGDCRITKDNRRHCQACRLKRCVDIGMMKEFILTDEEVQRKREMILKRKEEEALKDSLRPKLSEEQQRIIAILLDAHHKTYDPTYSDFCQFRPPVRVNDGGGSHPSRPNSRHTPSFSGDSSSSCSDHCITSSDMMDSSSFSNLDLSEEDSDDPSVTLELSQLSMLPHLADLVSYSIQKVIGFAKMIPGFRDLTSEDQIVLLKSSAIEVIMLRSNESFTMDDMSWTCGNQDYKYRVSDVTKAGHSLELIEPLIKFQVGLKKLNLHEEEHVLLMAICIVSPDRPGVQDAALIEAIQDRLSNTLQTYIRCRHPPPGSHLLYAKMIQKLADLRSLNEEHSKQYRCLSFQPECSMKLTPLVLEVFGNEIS
# Estrogen receptor (Homo sapiens), sequence (P03372 whole entry, looked up): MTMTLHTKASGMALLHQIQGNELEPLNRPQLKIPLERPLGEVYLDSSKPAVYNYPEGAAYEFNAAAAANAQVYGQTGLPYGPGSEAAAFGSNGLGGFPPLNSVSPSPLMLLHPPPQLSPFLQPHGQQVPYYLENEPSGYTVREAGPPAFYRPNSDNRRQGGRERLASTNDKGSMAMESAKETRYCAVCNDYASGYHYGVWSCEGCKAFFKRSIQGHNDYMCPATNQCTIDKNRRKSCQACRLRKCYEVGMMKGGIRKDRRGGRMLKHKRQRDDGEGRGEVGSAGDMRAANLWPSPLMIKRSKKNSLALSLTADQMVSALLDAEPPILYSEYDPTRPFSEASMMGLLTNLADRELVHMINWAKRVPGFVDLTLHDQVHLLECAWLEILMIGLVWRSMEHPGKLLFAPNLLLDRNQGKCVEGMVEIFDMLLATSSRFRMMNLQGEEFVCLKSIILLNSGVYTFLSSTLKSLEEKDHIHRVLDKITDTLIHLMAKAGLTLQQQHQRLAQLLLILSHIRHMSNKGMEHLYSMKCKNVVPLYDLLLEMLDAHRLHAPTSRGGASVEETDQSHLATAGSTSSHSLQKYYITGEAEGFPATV
# Peroxisome proliferator-activated receptor delta (Homo sapiens), sequence (Q03181 whole entry, looked up): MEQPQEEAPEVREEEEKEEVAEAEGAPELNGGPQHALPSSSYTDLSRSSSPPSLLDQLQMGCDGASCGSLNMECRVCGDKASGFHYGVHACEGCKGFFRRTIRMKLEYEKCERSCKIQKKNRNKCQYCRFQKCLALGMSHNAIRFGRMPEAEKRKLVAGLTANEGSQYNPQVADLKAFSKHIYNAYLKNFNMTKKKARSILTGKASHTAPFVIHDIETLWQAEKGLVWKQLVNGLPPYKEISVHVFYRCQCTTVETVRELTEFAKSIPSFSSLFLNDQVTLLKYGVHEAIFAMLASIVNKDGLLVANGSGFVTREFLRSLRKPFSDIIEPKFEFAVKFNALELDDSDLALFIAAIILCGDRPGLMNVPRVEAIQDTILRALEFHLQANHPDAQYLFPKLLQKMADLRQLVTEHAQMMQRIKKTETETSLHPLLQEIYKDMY
# Bile acid receptor (Homo sapiens), sequence (Q96RI1 whole entry, looked up): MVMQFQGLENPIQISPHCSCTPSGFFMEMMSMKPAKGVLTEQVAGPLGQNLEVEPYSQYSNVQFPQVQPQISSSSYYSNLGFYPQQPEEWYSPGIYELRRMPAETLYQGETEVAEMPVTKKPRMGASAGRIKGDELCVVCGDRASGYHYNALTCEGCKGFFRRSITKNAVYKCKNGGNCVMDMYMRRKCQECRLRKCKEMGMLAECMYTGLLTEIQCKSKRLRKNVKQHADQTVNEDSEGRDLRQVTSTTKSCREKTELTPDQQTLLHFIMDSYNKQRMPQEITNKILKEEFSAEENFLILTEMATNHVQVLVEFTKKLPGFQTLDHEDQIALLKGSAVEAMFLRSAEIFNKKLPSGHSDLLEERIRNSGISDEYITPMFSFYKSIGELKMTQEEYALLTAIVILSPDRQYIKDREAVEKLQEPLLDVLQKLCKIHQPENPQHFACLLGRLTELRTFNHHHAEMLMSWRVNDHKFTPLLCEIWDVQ
# Glucocorticoid receptor (Homo sapiens), sequence (P04150 whole entry, looked up): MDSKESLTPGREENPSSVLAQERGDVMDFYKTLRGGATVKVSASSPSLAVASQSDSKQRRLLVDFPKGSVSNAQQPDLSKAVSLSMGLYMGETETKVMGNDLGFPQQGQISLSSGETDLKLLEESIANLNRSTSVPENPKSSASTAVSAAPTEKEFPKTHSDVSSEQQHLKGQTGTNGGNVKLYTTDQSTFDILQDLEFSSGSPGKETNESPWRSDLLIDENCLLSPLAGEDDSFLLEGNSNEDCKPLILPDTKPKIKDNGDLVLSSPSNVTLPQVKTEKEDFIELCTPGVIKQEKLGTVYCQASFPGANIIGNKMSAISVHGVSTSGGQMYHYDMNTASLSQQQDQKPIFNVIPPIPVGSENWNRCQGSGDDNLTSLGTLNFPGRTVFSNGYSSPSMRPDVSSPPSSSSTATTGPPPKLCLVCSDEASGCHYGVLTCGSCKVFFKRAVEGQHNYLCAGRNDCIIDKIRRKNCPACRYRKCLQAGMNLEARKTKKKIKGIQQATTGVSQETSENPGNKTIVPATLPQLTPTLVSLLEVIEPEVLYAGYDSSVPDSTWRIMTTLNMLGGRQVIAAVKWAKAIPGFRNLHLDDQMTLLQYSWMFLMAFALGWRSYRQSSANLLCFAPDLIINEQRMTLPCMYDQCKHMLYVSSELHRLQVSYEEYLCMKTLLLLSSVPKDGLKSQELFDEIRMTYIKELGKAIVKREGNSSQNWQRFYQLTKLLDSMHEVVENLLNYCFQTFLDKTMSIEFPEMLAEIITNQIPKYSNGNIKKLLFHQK
SMILES,Potency [1],Potency [2],Potency [3],Potency [4],outcome [5],outcome [6],outcome [7],activation [8],Potency [9],Potency [10],activation [11],outcome [12],max response [13],outcome [14],outcome [15],Potency [16],Potency [17],Potency [18],outcome [19],activation [20]
Nc1ccc(-c2ccccc2)cc1,inactive,inactive,inactive,inactive,inactive,inactive,inactive,-0.257% (inactive),–,–,–,–,–,–,–,–,–,–,–,–
Cc1ccc2c(C)cccc2c1,–,–,inactive,inactive,inactive,inactive,–,–,inactive,inactive,-2.73% (inactive),inactive,16.7%,inactive,inactive,inactive,inactive,–,–,–
O=[N+]([O-])c1ccc(Cl)c(Cl)c1Cl,inactive,inactive,inactive,inactive,–,inactive,inactive,0.972% (inactive),–,inactive,–,–,-19.7%,inactive,inactive,–,–,inactive,inactive,–
ClC=CCl,–,inactive,–,inactive,inactive,inactive,inactive,0.173% (inactive),–,–,-2.58% (inactive),–,12.6%,inactive,–,–,inactive,inactive,inactive,–
N#CCBr,inactive,–,inactive,inactive,–,inactive,–,0.342% (inactive),–,inactive,-5.38% (inactive),–,–,–,–,–,16.8 µM (active),inactive,inactive,-0.961% (inactive)
COc1ccc(C=O)cc1,inactive,inactive,–,inactive,inactive,–,inactive,-0.721% (inactive),–,inactive,-0.198% (inactive),inactive,2.98%,inactive,inactive,–,inactive,inactive,inactive,–
CCOC(=O)CC(SP(=O)(OC)OC)C(=O)OCC (configuration not stated),–,inactive,inactive,–,inactive,–,–,-1.06% (inactive) and 1.21% (inactive),inactive,inactive,2.95% (inactive),inactive,–,–,inactive,inactive,42.2 µM (active),inactive,inactive,-1.01% (inactive) and 1.76% (inactive)
O=[N+]([O-])c1cc(Cl)c(Cl)cc1Cl,inactive,inactive,–,inactive,inactive,inactive,inactive,–,inactive,inactive,-2.16% (inactive),inactive,5.75%,inactive,inactive,inactive,26.6 µM (active),inactive,inactive,–
OC[P+](CO)(CO)CO,inactive,inactive,–,inactive,inactive,–,inactive,–,–,inactive,-0.662% (inactive) and -6.97% (inactive),inactive,-16.4%,inactive,inactive,inactive,37.6 µM (active) and 30.6 µM (active),–,inactive,–
O=C(O)c1cccc(Cl)c1,inactive,inactive,inactive,inactive,–,inactive,inactive,-1.59% (inactive),inactive,inactive,–,–,30.4%,inactive,–,–,inactive,inactive,–,2.01% (inactive)
CCCCCC[N+](=O)[O-],inactive,inactive,–,–,inactive,inactive,inactive,–,–,inactive,–,inactive,–,–,inactive,–,–,inactive,–,1.12% (inactive)
ClC(Cl)Br,inactive,–,inactive,inactive,inactive,–,inactive,-1.16% (inactive),inactive,inactive,-5.41% (inactive),inactive,-6.86%,inactive,–,inactive,–,inactive,inactive,–
Oc1ccc(Cl)c(Cl)c1Cl,inactive,inactive,inactive,–,–,inactive,inactive,-0.348% (inactive),–,inactive,6.93% (inactive),inactive,–,–,inactive,inactive,42.2 µM (active),inactive,–,0.826% (inactive)
Nc1ccc(-c2ccc(N)cc2)cc1,–,–,inactive,inactive,–,inactive,–,–,inactive,inactive,-6.73% (inactive),inactive,–,–,inactive,inactive,inactive,–,inactive,–
O=C(Cl)c1ccccc1F,inactive,inactive,–,–,inactive,inactive,inactive,–,inactive,inactive,–,–,-9.33%,inactive,–,inactive,–,inactive,inactive,2.29% (inactive)
N#C/C(N)=C(/N)C#N,inactive,inactive,inactive,inactive,inactive,inactive,inactive,-1.05% (inactive),inactive,inactive,-0.556% (inactive),inactive,–,–,inactive,inactive,–,inactive,inactive,–
Cc1cnc[nH]1,inactive,inactive,inactive,–,inactive,inactive,inactive,-0.55% (inactive),–,–,-8.66% (inactive),inactive,–,–,inactive,–,inactive,inactive,inactive,-0.548% (inactive)
CCCCC#N,–,inactive,inactive,inactive,inactive,–,–,–,inactive,inactive,–,–,-3.23%,inactive,–,–,inactive,inactive,inactive,–
O=Cc1ccc(Cl)cc1Cl,–,inactive,–,–,–,inactive,inactive,1.15% (inactive),–,inactive,–,inactive,-26.8%,inactive,inactive,inactive,–,inactive,inactive,–
